3T3 cytotox = kills NIH 3T3 cells. NIH 3T3 viability, CellTiter-Glo ATP luminescence, 48-72 h. Potency, µM (titrated, usually from 96.7 µM), inactives show top-dose activity change, negative = cytotoxicity, actives largely listed as inhibitors. 94,000 tested, 4.3% active; also: nearly all actives have a fitted effect of over 55% in size
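Cytotoxicity is measured as loss of cellular ATP: NIH 3T3 cells (400/well) are exposed to compound for 48 or 72 hr at 37 °C, then CellTiter-Glo luminescence is imaged after 10 min at room temperature.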
GPT2 inhibitor = blocks human glutamate pyruvate transaminase 2; 100,000 tested, 0.25% active; Q8TD30; Potency, µM (doses to about 57.7 µM), inactives show at the top dose activity change, negative = inhibition, usual class: inhibitors; AID 1671188; Recombinant GPT2, coupled pyruvate oxidase/HRP Amplex Red fluorescence; also: nearly all actives have a fitted effect of over 60% in size
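Inhibition is scored from Amplex Red fluorescence generated when pyruvate oxidase and HRP act on pyruvate released by GPT2. Reactions contain 10ng/uL enzyme, 250uM a-KG and 2mM L-alanine and run 30 min at room temperature.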
HEK293 tox = HEK 293 cell cytotoxicity; HEK 293 viability, ATP luminescence (CellTiter-Glo), 48-72 h; Potency, µM (doses to about 115 µM), for the others: at the top dose activity change, negative = cytotoxicity, actives largely listed as inhibitors; 94,000 tested, 6.6% active; AID 1345083; also: nearly all actives have a fitted effect of over 60% in size
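HEK 293 seeded at 250 cells/well receive compound via pintool. After 48 or 72 hr at 37 degree Celsius, 5% CO2 and 95% humidity, CellTiter-Glo is dispensed and luminescence read following 10 min at room temperature.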
Luciferase inh = inhibitors of firefly (Photinus pyralis) luciferase | purified P. pyralis luciferase, luminescence, biochemical | P08659 | Potency, µM (titrated, usually from 115 µM), actives largely listed as inhibitors | 76,000 tested, 2.5% active; also: nearly all actives have a fitted effect of over 65% in size
Target sequence (P08659 whole entry, looked up): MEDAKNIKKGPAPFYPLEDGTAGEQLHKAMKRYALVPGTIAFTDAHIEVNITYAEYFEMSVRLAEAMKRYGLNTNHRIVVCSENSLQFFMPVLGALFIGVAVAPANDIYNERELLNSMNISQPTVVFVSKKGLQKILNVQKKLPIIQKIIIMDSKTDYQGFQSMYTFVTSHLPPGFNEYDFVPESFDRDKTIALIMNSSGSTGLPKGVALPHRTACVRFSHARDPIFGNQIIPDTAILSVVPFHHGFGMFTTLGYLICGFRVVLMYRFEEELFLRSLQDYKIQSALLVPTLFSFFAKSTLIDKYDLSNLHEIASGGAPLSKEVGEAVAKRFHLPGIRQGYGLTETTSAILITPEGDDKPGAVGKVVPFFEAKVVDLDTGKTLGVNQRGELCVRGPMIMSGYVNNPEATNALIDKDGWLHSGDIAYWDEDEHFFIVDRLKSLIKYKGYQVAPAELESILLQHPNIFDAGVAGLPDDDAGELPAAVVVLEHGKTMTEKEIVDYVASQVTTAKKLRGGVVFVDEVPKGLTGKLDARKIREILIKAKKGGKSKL
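FLuc 10nM, D-luciferin 10uM, ATP 10uM, Mg acetate 10mM, Tris acetate pH 7.5, Tween/BSA; cpd qHTS; enzyme added last; CCD luminescence.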
NPR1 antag = blocks ANP-stimulated signaling of human Npr1 receptor. P16066. HEK293 hNpr1 GloSensor cGMP, ANP-stimulated luminescence. Potency, µM (series often up to 46.3 µM), without a hit: top-dose activity change, negative = inhibition, actives largely listed as inhibitors. 76,000 tested, 1.6% active. AID 1347048; calls by dose curve; also: nearly all actives have a fitted effect of over 60% in size
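HEK293 cells stably expressing human Npr1 and cGMP GloSensor pGS-40F, loaded 2 h with 2% GloSensor reagent, given compound 30 min at room temperature. Luminescence read before and 20 min after 0.1 nM hNppA.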
The depositor's hits bear a star; i = inactive; ? = inconclusive; . = no result shown; [ ] = remark or other dose. Sampled rows, rich in hits. Any-hit rate of the full collection: about 10%. Unless noted, calls follow the shape of the dose curve; as a rule, active = well fitted curve in the direction sought with a large enough effect; inconclusive = small, poorly fitted or top-dose-only effect, or another doubt; inactive = no such curve, though single readings can be large; an effect the other way counts as inactive or inconclusive. % is scaled to controls: 0 for no effect and ±100 for the full control effect; potency is read from the fitted curve at half-maximal effect.

SMILES | 3T3 cytotox | GPT2 inhibitor | HEK293 tox | Luciferase inh | NPR1 antag
CCOc1ccccc1C(=O)NC1CCN(c2cnn(C)c(=O)c2)CC1 | ? | i | -12% | i | -21%
CCc1cccc(NC(=O)Cn2c(N3CCc4ccccc4C3)nc(C)cc2=O)c1 | 28µM* | i | ? | i | ?
COc1ccc(-c2cc(N3CCCC(NC(=O)c4cc5ccccc5[nH]4)C3)n[nH]2)cc1 (stereo not drawn) | ? | ? | ? | 8.9µM* | -18%
Cc1noc(C)c1-c1cc2cc(CN(C)C)oc2c(N2CCN(Cc3ccccc3)CC2)n1 | 35µM* | ? | 50µM* | i | -3%
Cc1ccc2oc(C(=O)N(C)Cc3cc(-c4ccccc4)no3)c(C)c2c1 | -18% | -2% | ? | i | 3%
COc1ccc(-c2cccc(CN3CCCC(C)(NC(C)=O)C3)c2)cc1OC (stereo not drawn) | ? | -9%[88.5 µM] | ? | i | 1%[70.6 µM]
COc1ccc(-c2nnc3ccc(N4CCCC4)nn23)nc1 | 32µM* | 4%[88.5 µM] | -18%[172 µM] | i | 3%[70.6 µM]
Cc1ccc(C2Cn3cnc(C(=O)N4CCC(C(=O)NCc5ccc(F)cc5)CC4)c3CO2)cc1 (stereo not drawn) | i | i | 8% | 35µM* | -12%
O=C(NCC1CC1)c1ccc2nnc(-c3ccc(OC(F)(F)F)cc3)n2c1 | ? | -2% | ? | . | .
Cc1nn(C)cc1-c1nc2cc(S(=O)(=O)NC(C)C)ccc2n1C(C)C | -27% | -17% | 1% | i | -2%
COc1ccc(C(=O)NC2CCCc3c2[nH]c2ccccc32)cc1OC (stereo not drawn) | ? | -20% | 45µM* | i | -12%
CCOC(=O)C1CCN(C(=O)c2cn3cc(-c4ccc(C(F)(F)F)cc4)sc3n2)CC1 | 40µM* | i | ? | . | .
COc1ccc(S(=O)(=O)NC[C@@H]2C=C(C)[C@H](CC(=O)N3CCN(C)CC3)C[C@H]2C(C)C)cc1 | ? | -5% | ? | i | 2%
CC1(C)[C@H](Cc2cc(-c3ccc(F)cc3)on2)C[C@@H]1NCc1cccnc1 | ? | -4%[88.5 µM] | ? | ? | 11µM*
COc1cccc(-c2cnc([C@@H]3COCCN3Cc3cnc4ccccc4c3)[nH]2)c1 | -22%[138 µM] | 3%[88.5 µM] | 100µM* | i | -28%[70.6 µM]
COCCOCC(=O)N1CCC(N2C(=O)C(OCC3CC3)C23CCOCC3)CC1 (stereo not drawn) | -5% | -20% | 2% | i | 2%
O=c1c2nc(-c3ccccc3)ccc2ncn1Cc1ccccn1 | 79µM* | -18%[88.5 µM] | -10%[172 µM] | i | 1%[70.6 µM]
COCCOC1CCOC2(CCN(C(=O)c3ccccn3)CC2)C1 (stereo not drawn) | i | i | 13% | i | 10%
Cn1cnc(S(=O)(=O)N2CCC(N3CC(OCC4CC4)C34CCOCC4)CC2)c1 (stereo not drawn) | 1% | i | i | i | 6%
O=C1CN(C(=O)OCc2ccccc2)CC(O)CN1CCc1ccccc1 (stereo not drawn) | ? | . | -17% | . | .
Cc1nn(-c2ccccc2)c2c1C(C)N(C1CCN(C(=O)NC(C)C)CC1)C2=O (stereo not drawn) | ? | . | -30% | . | .
CNC(=O)CCn1ncc2cc(OCc3ccccc3-c3ccc(F)cc3F)ccc21 | ? | ? | 79µM* | ? | -2%[70.6 µM]
COc1ccc(-c2cccc(CN)c2)cc1 | ? | -10%[88.5 µM] | ? | . | .
COc1ccc(-c2cnc3[nH]cc(CC(=O)Nc4ccc(F)c(Cl)c4)c3c2)cc1 | 32µM* | ? | ? | i | -23%[70.6 µM]
COc1ccccc1-c1cccc(CN2CCCC(C(=O)NCc3cccc(Cl)c3)C2)c1 (stereo not drawn) | 32µM* | i | 14µM* | . | .
SMILES | 3T3 cytotox | GPT2 inhibitor | HEK293 tox | Luciferase inh | NPR1 antag
CCCNC(=O)N(C1CCOCC1)C1CCN(S(=O)(=O)c2cccnc2)CC1 | i | i | 4% | i | 0%
CCc1cccc(NC(=O)Cn2c(-c3ccccc3)nc(C)c(CCO)c2=O)c1 | ? | -6% | ? | i | -14%
COc1ccc(NC(=O)NCC2CCCN(C(C)C)C2)cc1OC (stereo not drawn) | i | i | -5% | i | 9%
Cc1cc(C(=O)N2CCCn3nc(CCC(=O)O)cc3C2)c2c(C)noc2n1 | -13% | 4% | 2% | i | -3%
Cc1cc(C)cc(C(=O)N2CCC(Cc3nc(-c4ccccc4)no3)CC2)c1 | ? | -7% | ? | i | ?
COc1cc(/C=C/C(=O)OC[C@H]2O[C@@H](OC3CC(C)=C(C(=O)O)C(C)(C)C3)[C@H](O)[C@@H](O)[C@@H]2O)cc(OC)c1O (stereo partly drawn) | . | -16%[27.3 µM] | . | . | .
CCOc1ccc(C2Cn3nnc(-c4nc(-c5ccccc5)no4)c3CO2)cc1 (stereo not drawn) | -2% | i | -4% | 8.9µM* | -17%
O=C1CC(c2ccccc2)N(C(=O)CNC(=O)c2n[nH]c3ccccc23)CCCCCN1 (stereo not drawn) | -7% | i | -6% | 25µM* | 1%
COc1ccc(CNC(=O)c2cc3n(n2)CC(c2ccc(Cl)cc2)OC3)cc1OC (stereo not drawn) | ? | -7% | ? | i | ?
COCc1noc([C@@H]2CC(F)(F)CN2S(=O)(=O)c2ccccc2)n1 | -1% | 1% | i | i | 3%
Cc1noc(-c2cccn3c(CNC(=O)c4ccccc4)nnc23)n1 | -25% | i | -5% | i | -17%
COc1ccc(C(=O)N2CCN3C(=O)c4cc(-c5ccc(Cl)cc5)ccc4NC(=O)[C@@H]3C2)cc1 | 28µM* | 0% | 32µM* | i | -24%
O=c1cc(-c2ccncc2)oc2c(-c3cccc(O)c3)nccc12 | 22µM* | 4%[88.5 µM] | ? | i | 3%[70.6 µM]
CCNc1ncnc2sc3c(c12)CCN(C(=O)NCCOC)C3 | -12% | i | 9% | i | -12%
O=S(=O)(c1cccnc1)N1CCC(N2CC(OCC3CC3)C23CCOCC3)CC1 (stereo not drawn) | i | 0% | 1% | i | -4%
CCn1c2c(c(=O)n1Cc1ccccc1)CCN(C(=O)COc1ccccc1)C2 | 50µM* | -1%[88.5 µM] | 5%[172 µM] | i | 2%[70.6 µM]
Cc1ccc([S+](=O)([O-])NC2CCN(Cc3cccc(-c4cccc(C)c4)c3)CC2)cc1 | 16µM* | -8% | 25µM* | . | .
COc1ccc(-c2cc(N3CCC(NC(=O)COc4ccccc4C)CC3)n[nH]2)cc1 | 25µM* | ? | ? | i | ?
N#Cc1ccc(CN2CCCCCCNC(=O)[C@@H]3C[C@@H](C(=O)N4CCc5ccccc5C4)C[C@@H]32)cc1 | ? | 1% | ? | i | -14%
Cc1ccccc1N1CCN(C(=O)c2ccc(Cn3ccn4nc5c(c4c3=O)CCCC5)cc2)CC1 | ? | 1% | 20µM* | i | -28%
COc1ccc(-c2cc(C[C@@H]3CC[C@@H]4OC(=O)NC[C@H]4O3)no2)cc1 | ? | 4%[88.5 µM] | 100µM* | ? | 3%[70.6 µM]
CCOC(=O)c1cccc(NC(=O)N2CC[C@@H](CC(=O)O)[C@@H](CC)C2)c1 | -18%[174 µM] | -6%[88.5 µM] | -13%[172 µM] | i | 6%[70.6 µM]
Fc1ccc(-c2noc([C@@H]3Cc4nc[nH]c4CN3Cc3cccs3)n2)cc1Cl | 50µM* | i | ? | 56µM* | -28%[70.6 µM]

Assay outcomes: PubChem BioAssay, National Center for Advancing Translational Sciences (NCATS)
